Experimental data as given in the supplement of paper PMC9694430.

Assays:
Assay in all cases: thermal shift delta Tm vs DMSO control; higher = stronger stabilization (binding)
Conditions in all cases: 12.5 µM; protein concentration 2 µM
[1] = tested on: LOC_OS02G45750-cb003
Outline: (§1)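 Heating from 25°C to 95°C at 0.05°C/s, fluorescence was recorded for 19.5 μl wells of 2 μM E. coli-expressed, purified rice kinase domain in 100 mM potassium phosphate pH 7.5, 150 mM NaCl, 10% glycerol and 5 × SYPRO Orange with compound in DMSO. Boltzmann fits gave melting temperatures for this differential scanning fluorimetry assay. The shift reported is the mean of three replicates against the DMSO-only protein.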

[2] = tested on: LOC_OS02G54510-cb004
Outline: as §1

[3] = tested on: LOC_OS03G04050-cb001
Outline: as §1

[4] = tested on: LOC_OS03G12390-cb001
Outline: as §1

[5] = tested on: LOC_OS03G27990-cb004
Outline: as §1

[6] = tested on: LOC_OS03G50450-cb001
Outline: as §1

[7] = tested on: LOC_OS03G50810-cb003
Outline: as §1

[8] = tested on: LOC_OS04G35114-cb001
Outline: as §1

[9] = tested on: T1, LOC_OS04G38480-cb003
T1 sequence (whole entry): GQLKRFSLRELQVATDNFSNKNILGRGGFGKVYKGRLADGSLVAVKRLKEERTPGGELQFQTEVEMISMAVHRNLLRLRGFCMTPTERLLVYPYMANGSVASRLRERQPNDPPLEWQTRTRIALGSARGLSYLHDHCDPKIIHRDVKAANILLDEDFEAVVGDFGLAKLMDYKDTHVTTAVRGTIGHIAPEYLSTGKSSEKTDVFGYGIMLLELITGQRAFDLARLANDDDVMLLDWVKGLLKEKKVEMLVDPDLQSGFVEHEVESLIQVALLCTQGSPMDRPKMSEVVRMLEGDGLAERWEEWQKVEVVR
Outline: as §1

[10] = tested on: T2, LOC_OS04G41100-cb001
T2 sequence (whole entry): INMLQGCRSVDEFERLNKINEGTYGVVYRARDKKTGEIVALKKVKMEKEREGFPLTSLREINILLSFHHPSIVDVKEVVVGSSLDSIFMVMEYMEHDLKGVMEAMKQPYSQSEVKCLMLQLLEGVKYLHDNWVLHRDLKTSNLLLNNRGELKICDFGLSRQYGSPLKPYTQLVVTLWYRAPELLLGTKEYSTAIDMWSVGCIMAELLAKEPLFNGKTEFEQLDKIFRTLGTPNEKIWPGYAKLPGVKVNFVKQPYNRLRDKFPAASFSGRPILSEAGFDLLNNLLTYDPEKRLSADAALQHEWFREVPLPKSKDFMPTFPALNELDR
Outline: as §1

[11] = tested on: LOC_OS04G57630-cb004
Outline: as §1

[12] = tested on: LOC_OS05G07850-cb002
Outline: as §1

[13] = tested on: LOC_OS05G16824-cb004
Outline: as §1

[14] = tested on: LOC_OS05G28520-cb001
Outline: as §1

[15] = tested on: LOC_OS05G30820-cb001
Outline: as §1

[16] = tested on: LOC_OS05G43570-cb004
Outline: as §1

[17] = tested on: LOC_OS06G16330-cb003
Outline: as §1

[18] = tested on: T3, LOC_OS06G22820-cb001
T3 sequence (whole entry): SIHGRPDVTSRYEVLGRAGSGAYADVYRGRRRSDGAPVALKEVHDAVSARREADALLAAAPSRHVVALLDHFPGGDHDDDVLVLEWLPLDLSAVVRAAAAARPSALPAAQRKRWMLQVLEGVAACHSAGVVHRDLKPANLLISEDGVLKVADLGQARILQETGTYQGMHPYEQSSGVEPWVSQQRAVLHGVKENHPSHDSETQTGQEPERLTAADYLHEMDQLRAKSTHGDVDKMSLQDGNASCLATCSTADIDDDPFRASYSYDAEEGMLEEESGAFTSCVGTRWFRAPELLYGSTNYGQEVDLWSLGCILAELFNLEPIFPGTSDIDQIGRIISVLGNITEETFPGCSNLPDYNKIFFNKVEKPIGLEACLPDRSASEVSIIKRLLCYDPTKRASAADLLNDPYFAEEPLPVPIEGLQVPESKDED
Outline: as §1

[19] = tested on: LOC_OS07G06570-cb004
Outline: as §1

[20] = tested on: LOC_OS07G07230-cb001
Outline: as §1
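Also: purified Escherichia coli-expressed rice kinase domain construct.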

Sequence of LOC_OS06G16330-cb003 (as listed by the source): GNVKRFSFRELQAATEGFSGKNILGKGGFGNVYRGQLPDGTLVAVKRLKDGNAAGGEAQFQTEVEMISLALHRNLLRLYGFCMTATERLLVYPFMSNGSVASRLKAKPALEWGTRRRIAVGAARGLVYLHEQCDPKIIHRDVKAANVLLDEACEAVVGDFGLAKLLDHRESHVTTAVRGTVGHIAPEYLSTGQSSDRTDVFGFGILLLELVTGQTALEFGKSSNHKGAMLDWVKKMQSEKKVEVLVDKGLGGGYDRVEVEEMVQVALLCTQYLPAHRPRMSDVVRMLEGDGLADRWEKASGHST

Row | Structure (SMILES) | thermal shift delta Tm [1] | thermal shift delta Tm [2] | thermal shift delta Tm [3] | thermal shift delta Tm [4] | thermal shift delta Tm [5] | thermal shift delta Tm [6] | thermal shift delta Tm [7] | thermal shift delta Tm [8] | thermal shift delta Tm [9] | thermal shift delta Tm [10] | thermal shift delta Tm [11] | thermal shift delta Tm [12] | thermal shift delta Tm [13] | thermal shift delta Tm [14] | thermal shift delta Tm [15] | thermal shift delta Tm [16] | thermal shift delta Tm [17] | thermal shift delta Tm [18] | thermal shift delta Tm [19] | thermal shift delta Tm [20]
1 | CN1CCN(c2nc(C3=C(c4c[nH]c5ccccc45)C(=O)NC3=O)c3ccccc3n2)CC1 [Sotrastaurin] | 1.74 °C | 0.21 °C | 0.22 °C | 0.18 °C | 0.49 °C | 0.36 °C | 1.38 °C | 1.49 °C | 0.76 °C | 0.51 °C | -0.06 °C | 5.2 °C | 1.64 °C | 0.09 °C | 0.74 °C | 1.24 °C | 0.19 °C | 0.49 °C | 0.81 °C | -0.05 °C
2 | Cn1cnc2c(F)c(Nc3ccc(Br)cc3Cl)c(C(=O)NOCCO)cc21 [Selumetinib (AZD6244)] | 0.34 °C | 0.31 °C | 0.26 °C | 0.11 °C | -0.04 °C | -0.25 °C | 0.02 °C | 0.24 °C | 0.38 °C | 0.75 °C | -0.08 °C | -0.01 °C | -2 °C | 0.43 °C | 0.51 °C | 0.42 °C | 0.02 °C | 0.61 °C | 0.8 °C | 0.42 °C
3 | O=C(Cc1ccc(-c2ccc(OCCN3CCOCC3)cc2)cn1)NCc1ccccc1 | 0.29 °C | 0.08 °C | 0.31 °C | 0.07 °C | 0.38 °C | 0.47 °C | 0.43 °C | 0.43 °C | 0.12 °C | 0.27 °C | 0.12 °C | 0.35 °C | -2.04 °C | 0.32 °C | 0.37 °C | 0.34 °C | -0.02 °C | 0.6 °C | 0.25 °C | -0.12 °C
4 | C=CC(=O)Nc1cc(Nc2nccc(-c3c[nH]c4ccccc34)n2)c(OC)cc1N(C)CCN(C)C | 1.45 °C | 0.35 °C | 0.7 °C | 5.75 °C | 0.52 °C | 0.87 °C | 1.28 °C | 4.03 °C | 2.42 °C | 0.37 °C | 0.51 °C | 11 °C | -1.05 °C | 0.61 °C | 0.72 °C | 0.75 °C | 6.67 °C | 0.58 °C | 1.6 °C | 0.9 °C
5 | Cc1c(C(=O)Nc2ccc(Oc3ccnc4[nH]cc(-c5ccccc5)c34)c(F)c2)c(=O)n(-c2ccc(F)cc2)n1C | 1.92 °C | -0.32 °C | 0.37 °C | 1.39 °C | 0.47 °C | 0.52 °C | 1.79 °C | 5.04 °C | 3.56 °C | 1.06 °C | 0.42 °C | 14.4 °C | 1.37 °C | 0.13 °C | 0.63 °C | 0.25 °C | 6.4 °C | 0.86 °C | 1.05 °C | -0.13 °C
6 | CS(=O)(=O)N1CCc2c(-c3cnc(N)nc3)nc(N3CCOCC3)nc21 | 1.16 °C | 0.52 °C | 0.13 °C | 0.72 °C | 0.23 °C | 0.77 °C | 0.53 °C | 0.89 °C | 1.31 °C | 0.14 °C | 0.4 °C | 2.27 °C | 0.4 °C | 0.43 °C | 0.79 °C | 0.7 °C | 0.69 °C | 0.66 °C | 0.72 °C | -0.05 °C
7 | Nc1ccc(C(=O)Nc2cccc(-c3nc(N4CCOCC4)c4oc5ncccc5c4n3)c2)cn1 | 0.01 °C | 0.01 °C | 1.54 °C | 0.36 °C | 0.09 °C | 0.25 °C | 0.09 °C | 0.9 °C | 0.66 °C | 0.52 °C | 1.19 °C | 1.25 °C | -3.13 °C | 0.31 °C | 0.83 °C | 0.15 °C | 0.32 °C | 0.39 °C | 0.88 °C | -0.01 °C
